FBPA coupling cs: counter-screen for Giardia aldolase inhibitors: coupling enzyme system; hit rate 0.67% among 290,000; coupling enzyme system counterscreen, AmpLite Red fluorescence; activity change, negative = inhibition, % at 58.2 µM, hits read low; AID 2472; in the data active means activity change below about -30%
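Counterscreen of the coupled detection system alone, without aldolase: glyceraldehyde-3-phosphate coupling enzymes plus AmpLite Red readout. Compounds at 57.5 uM final, 10 min RT preincubation, 20 min RT reaction, fluorescence 525/598 nm.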
ALDH1A1 inh: blocks purified human ALDH1A1 activity. P00352. Purified ALDH1A1, NADH fluorescence, propionaldehyde substrate. Potency, µM (highest dose often 75.3 µM), without a hit: top-dose activity, negative = inhibition, hits mostly inhibitors. hit rate 7.3% among 220,000; active means well fitted inhibition curve with a large enough effect, not every such curve was filed as active; inconclusive means small, poorly fitted or top-dose-only effect, or another doubt; inactive means no such curve, though single readings can be large or run the other way;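 further: potency means the concentration at half of the fitted maximal effect; plate controls were no enzyme wells and a reference inhibitor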
GoLoco inh red: blocks human Gai1 binding to RGS12 GoLoco peptide, red readout | P63096 | Gai1:RGS12 GoLoco peptide FP, rhodamine, 10 min | Potency, µM (doses to about 61.6 µM), inactives show at the highest dose activity, negative = inhibition, hits mostly inhibitors | hit rate 0.44% among 230,000; active means well fitted inhibition curve with a large enough effect, not every such curve was filed as active; inactive means no such curve, though single readings can be large or run the other way; further: potency means the concentration at half of the fitted maximal effect; nearly all actives have a fitted effect of over 30% in size
Target sequence (P63096 whole entry, looked up): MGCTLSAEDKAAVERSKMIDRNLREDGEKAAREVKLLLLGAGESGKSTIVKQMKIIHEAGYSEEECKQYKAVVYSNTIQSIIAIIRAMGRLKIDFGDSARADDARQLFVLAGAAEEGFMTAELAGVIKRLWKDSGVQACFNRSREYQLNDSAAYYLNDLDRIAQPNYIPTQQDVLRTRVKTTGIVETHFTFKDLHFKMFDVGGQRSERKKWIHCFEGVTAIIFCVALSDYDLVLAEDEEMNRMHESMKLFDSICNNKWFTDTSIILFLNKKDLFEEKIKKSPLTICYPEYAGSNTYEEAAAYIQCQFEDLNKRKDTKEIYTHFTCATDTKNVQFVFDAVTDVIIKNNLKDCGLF
KDM4E inh: blocks human JMJD2E demethylase activity | B2RXH2 | JMJD2E catalytic domain, FDH-coupled NADH fluorescence (FDH is formaldehyde dehydrogenase) | Potency, µM (top dose mostly 57.1 µM), for inactives: at the top dose activity change, negative = inhibition, most hits filed as inhibitors | hit rate 1.6% among 230,000; active means well fitted inhibition curve with a large enough effect, not every such curve was filed as active; inconclusive means small, poorly fitted or top-dose-only effect, or another doubt; inactive means no such curve, though single readings can be large or run the other way;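 further: potency means the concentration at half of the fitted maximal effect; 0% = wells with enzyme and -100% = buffer wells without enzyme; nearly all actives have a fitted effect of over 50% in size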
Target sequence (B2RXH2 1-337 limits assumed): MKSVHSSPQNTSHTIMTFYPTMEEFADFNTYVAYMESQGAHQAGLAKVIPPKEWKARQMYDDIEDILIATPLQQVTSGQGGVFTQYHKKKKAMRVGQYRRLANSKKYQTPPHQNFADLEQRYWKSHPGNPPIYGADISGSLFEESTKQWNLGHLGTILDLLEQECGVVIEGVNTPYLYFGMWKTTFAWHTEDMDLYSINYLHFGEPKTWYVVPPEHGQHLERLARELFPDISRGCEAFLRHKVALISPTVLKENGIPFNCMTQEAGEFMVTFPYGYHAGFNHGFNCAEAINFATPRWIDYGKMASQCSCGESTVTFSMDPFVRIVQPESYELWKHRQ
NPSR antag: blocks cAMP signaling of the human neuropeptide S receptor | Q6W5P4 | AID 1461 | Potency, µM (doses to about 38.3 µM), inactives show at the highest dose activity change, negative = inhibition, hits mostly inhibitors | CHO-NPSR cells, cAMP TR-FRET, antagonist mode | hit rate 1% among 220,000; further: potency means the concentration at half of the fitted maximal effect; nearly all actives have a fitted effect of over 50% in size
Sfp PPTase inh: blocks B. subtilis Sfp PPTase activity. Biochemical Sfp PPTase activity, qHTS. Q9F4F7. Potency, µM, for inactives: largest response in the series, negative = inhibition, actives largely listed as inhibitors. hit rate 3.5% among 310,000;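 further: the enzyme is Sfp with the accession as filed and its product quenches rhodamine fluorescence; potency means the concentration at half of the fitted maximal effect; 0% = enzyme reaction without inhibitor and -100% = no enzyme wells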
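Reaction rates are the 30-min fluorescence difference (ex 525, em 598 nm) in wells containing 15 nM Sfp, 5 uM rhodamine-CoA and 12.5 uM BHQ-2-YbbR at pH 7.6 with 10 mM MgCl2.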
Active calls of the source: *; [ ] = another dose, or the depositor's remark. Hits are enriched below; roughly 8.5% of the tested compounds scored in any of these assays. Unless noted, the call rests on the fitted dose curve; in most records, active means well fitted curve in the direction sought with a large enough effect; inconclusive means small, poorly fitted or top-dose-only effect, or another doubt; inactive means no such curve, though single readings can be large; an effect the other way counts as inactive or inconclusive. Unless noted, on the % scale 0 is the no-effect control and ±100 the full control effect.

How did COc1ccccc1C(=O)Nc1ccnn1C1CCN(Cc2ccc3nonc3c2)CC1 do in these assays?
FBPA coupling cs: 1; Sfp PPTase inh: 4%

Results for Oc1ccc(C2C(c3ccccc3)=NN=C(c3ccccc3F)N2O)c(O)c1 (configuration not stated) ?
FBPA coupling cs: 2; ALDH1A1 inh: 8.9µM*; GoLoco inh red: 5%; KDM4E inh: 2%; NPSR antag: 1%; Sfp PPTase inh: -7%

How did C[C@@H](C(=O)Nc1ccc2ccccc2c1)[C@H]1C[C@]1(C)[C@H](NC(=O)OCc1ccccc1)c1ccccc1 do in these assays?
FBPA coupling cs: -6; ALDH1A1 inh: 13µM*; GoLoco inh red: 48%; KDM4E inh: -4%; NPSR antag: -43%; Sfp PPTase inh: 0%

How did Cc1cccc(C(=O)NCc2nnc3c4ccccc4c(-c4ccccc4)nn23)c1 do in these assays?
FBPA coupling cs: 4; ALDH1A1 inh: -10%; GoLoco inh red: -7%; KDM4E inh: -1%; NPSR antag: -11%; Sfp PPTase inh: 8%

Results for C=CCc1cccc(CNc2nc3ccccc3n2CCC)c1O ?
FBPA coupling cs: -1; ALDH1A1 inh: inconclusive; GoLoco inh red: 6%; KDM4E inh: 11%; NPSR antag: 10µM*; Sfp PPTase inh: 11%

How did O=C(O)/C(=C/c1ccco1)c1ccccc1 do in these assays?
FBPA coupling cs: -6; ALDH1A1 inh: 0%; GoLoco inh red: 5%; KDM4E inh: -6%; NPSR antag: -1%; Sfp PPTase inh: 22µM*

What do the screens show for `Cc1cc(C(=O)N/N=C\c2cc(C(C)(C)C)ccc2O)n[nH]1`?
Sfp PPTase inh: 21%

Results for O=C(c1ccccc1O)N1CCOCC1 ?
FBPA coupling cs: 0; GoLoco inh red: 3%; KDM4E inh: 4%; NPSR antag: -14%; Sfp PPTase inh: 12%

What do the screens show for `O=C(c1ccco1)N1CCN(C(=O)C2CC(=O)N(c3ccc(Cl)cc3)C2)CC1` (configuration not stated)?
FBPA coupling cs: 0; Sfp PPTase inh: 0%

Results for COCc1ccc(C(=O)NC(C)c2cnn(-c3ccccc3C)c2C)o1 (configuration not stated) ?
FBPA coupling cs: 1; ALDH1A1 inh: -7%; GoLoco inh red: 2%; KDM4E inh: 0%; NPSR antag: -9%; Sfp PPTase inh: 3%

Results for CCn1c(SCC(=O)N=Nc2c(O)[nH]c3ccccc23)nc2ccccc21 ?
FBPA coupling cs: 1; ALDH1A1 inh: 6.3µM*; GoLoco inh red: 2%; KDM4E inh: 3%; NPSR antag: -15%; Sfp PPTase inh: -15%

What do the screens show for `CC(C)(C)c1ccc(OCC(=O)NCc2ccco2)c(Br)c1`?
FBPA coupling cs: 0; ALDH1A1 inh: 18µM*; GoLoco inh red: 12%; KDM4E inh: -3%; NPSR antag: -21%[46.1 µM]; Sfp PPTase inh: -23%

Results for COc1ccc(C(=O)N(c2ccc(OC)cc2)S(=O)(=O)c2cccs2)cc1 ?
FBPA coupling cs: 0; ALDH1A1 inh: 5µM*; GoLoco inh red: 3%; KDM4E inh: -11%; NPSR antag: -12%; Sfp PPTase inh: 11%

How did COc1ccc(NC(=O)CC2SC(N)=NC2=O)c([N+](=O)[O-])c1 (configuration not stated) do in these assays?
FBPA coupling cs: 1; ALDH1A1 inh: 25µM*; GoLoco inh red: 9%; KDM4E inh: inconclusive; NPSR antag: 11%; Sfp PPTase inh: 5%

How did Clc1ccc(C2=C3CCCCn4c(-c5ccccc5)c[n+](c43)C2)cc1 do in these assays?
FBPA coupling cs: -2; ALDH1A1 inh: inconclusive; GoLoco inh red: 184%; KDM4E inh: inconclusive; NPSR antag: inconclusive; Sfp PPTase inh: 79µM*

Results for Cc1cc2cc(CN(C(=O)C3CC3)C3CCCC3)c3nnnn3c2cc1C ?
FBPA coupling cs: -2; ALDH1A1 inh: 0.2µM*; GoLoco inh red: 5%; KDM4E inh: -4%; NPSR antag: inconclusive; Sfp PPTase inh: -19%

Results for O=C(NCc1ccccc1)c1cccc(NS(=O)(=O)c2cccc3cccnc23)c1 ?
FBPA coupling cs: 3; ALDH1A1 inh: 0.5µM*; GoLoco inh red: -5%; KDM4E inh: 3%; NPSR antag: 5%; Sfp PPTase inh: 24%

What do the screens show for `CCOC(=O)c1c(C)n(C)c2ccc(O)c(CN3CCC(C)CC3)c12`?
FBPA coupling cs: 1; ALDH1A1 inh: -8%; GoLoco inh red: -3%; KDM4E inh: 1%; NPSR antag: -1%[46.1 µM]; Sfp PPTase inh: -3%

How did O=C(Cn1cncn1)N/N=C/c1cc([N+](=O)[O-])ccc1O do in these assays?
FBPA coupling cs: 0; GoLoco inh red: 5%; KDM4E inh: 25µM*; NPSR antag: -16%; Sfp PPTase inh: 26%

How did CC(C)Sc1nc2ccccc2n1CC(N)=O do in these assays?
FBPA coupling cs: 0; ALDH1A1 inh: 13%; GoLoco inh red: 11%; KDM4E inh: -3%; NPSR antag: -9%[46.1 µM]; Sfp PPTase inh: 10%

What do the screens show for `CCC(C)Nc1nnnc2c1sc1nc3c(cc12)COC(C)(C)C3` (configuration not stated)?
FBPA coupling cs: 9; ALDH1A1 inh: 10µM*; GoLoco inh red: 11%; KDM4E inh: inconclusive; NPSR antag: 1%; Sfp PPTase inh: -3%

How did CN(C)c1ccc(C(C(=O)NC2CCCCC2)N(Cc2ccco2)C(=O)c2snc(C(N)=O)c2N)cc1 (configuration not stated) do in these assays?
FBPA coupling cs: -3; Sfp PPTase inh: 9%

What do the screens show for `O=C(N/N=C/C(Br)=C\c1ccccc1)c1n[nH]c2c1CCC2`?
FBPA coupling cs: 2; ALDH1A1 inh: inconclusive; GoLoco inh red: 29%; KDM4E inh: inconclusive; NPSR antag: inconclusive; Sfp PPTase inh: 28µM*

What do the screens show for `O=C(NC(=S)Nc1ccccn1)c1cc(-c2ccccc2)nc2ccccc12`?
FBPA coupling cs: -2; ALDH1A1 inh: -11%; GoLoco inh red: 14%; KDM4E inh: -1%; NPSR antag: -23%; Sfp PPTase inh: 16%

Results for CCOC(=O)N1CCN(S(=O)(=O)N2CCCC(C(=O)NCCc3ccc(C)cc3)C2)CC1 (configuration not stated) ?
FBPA coupling cs: 1; Sfp PPTase inh: 21%

How did CCN(CC)C(=O)CSc1nc2c(sc(=S)n2-c2ccccc2)c(=O)n1-c1ccc(OC)cc1OC do in these assays?
FBPA coupling cs: 0; Sfp PPTase inh: 22µM*

How did O=C(CCc1ccccc1)NNC(=O)CCc1ccccc1 do in these assays?
FBPA coupling cs: 4; Sfp PPTase inh: 5%

Results for COc1ccc(NC(=O)N2CCCC2C(=O)Nc2ccc(C)cc2C)cc1 (configuration not stated) ?
FBPA coupling cs: 1; Sfp PPTase inh: 9%

How did CCC(CO)NCc1cc(OC)c(OCC(=O)NCCc2ccccc2)cc1Br (configuration not stated) do in these assays?
FBPA coupling cs: -1; ALDH1A1 inh: 0%; GoLoco inh red: -2%; KDM4E inh: 1%; NPSR antag: 14%; Sfp PPTase inh: inconclusive

From PubChem
